Rows were chosen to be rich in hits. Some 17% of all compounds tested hit in one or more screens of this group.
HT1080 IDH1KD tx = qHTS for induction of synthetic lethality in tumor cells producing 2HG: qHTS for the HT-1080-IDH1KD cell line | 2% of 360,000 active | HT-1080 IDH1 knockdown viability, ATP luminescence, 48 h | Potency, µM (highest dose often 46.1 µM), actives largely listed as cytotoxic | AID 686971, 2013
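Viability of IDH1-knockdown HT-1080 fibrosarcoma cells was assessed by CellTiter-Glo after 48 h at 37 °C with titrated compound; concentration-effect curves were classified by fit quality and response size.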
DT40 TDP1 CPT = qHTS for Inhibitors of human tyrosyl-DNA phosphodiesterase 1 (TDP1): qHTS in cells in presence of CPT; chicken DT40 Tdp1-/-;hTDP1 cells + 20 nM CPT, ATP luminescence, 48 h; Potency, µM (titrated, usually from 46.2 µM), most hits filed as inhibitors; 12% of 420,000 active; AID 686979, 2013; further: nearly all actives have a fitted effect of over 55% in size
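Cell growth measured by CellTiter-Glo luminescence after a minimum 48 h, 37 C compound exposure with 20 nM CPT in Tdp1-knockout DT40 cells stably expressing hTDP1, seeded 400/well; qHTS titration format.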
HepG2 tox = qHTS for Inhibitors of TGF-b: Cytotox Counterscreen | HepG2 CAGA-GFP viability, ATP luminescence, 18 h | Potency, µM (top dose mostly 46.1 µM), actives largely listed as cytotoxic | 0.76% of 410,000 active
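CellTiter-Glo luminescence gave cytotoxicity after 18 hours at 37 degrees C. The cells were HepG2 CAGA-GFP in 1% FBS DMEM, stimulated with 500 pg/mL TGF-beta after compound addition. %Activity was normalised to no-cell wells (complete cell-killing) and DMSO (no toxicity), and curves were fitted and classified.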
TDP1 cell noCPT = qHTS for Inhibitors of human tyrosyl-DNA phosphodiesterase 1 (TDP1): qHTS in cells in absence of CPT; DT40 Tdp1-/- hTDP1 cells, no CPT, ATP luminescence, 48 h; Potency, µM (top dose mostly 46.2 µM), hits mostly inhibitors; 15% of 420,000 active; AID 686978, 2013; further: nearly all actives have a fitted effect of over 55% in size
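Chicken DT40 Tdp1-/- cells complemented with human TDP1, screened without camptothecin (DMSO vehicle only), 400 cells/well. Compounds pin-transferred, cells incubated at 37 °C for at least 48 hr. Growth read as ATP-dependent luminescence (CellTiter-Glo, 30 min at RT).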
TGFb inhibitor = qHTS for Inhibitors of TGF-b; HepG2 CAGA-GFP TGF-b/SMAD3 reporter, GFP fluorescence, 18 h; TGF-beta stimulated, 500 pg/mL final; Potency, µM (titrated, usually from 46.1 µM), actives largely listed as inhibitors; 1.2% of 410,000 active; further: nearly all actives have a fitted effect of over 65% in size
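HEPG2 CAGA-GFP, 1000 cells/well; 2 h settle, 37 C; cpd via pin tool; TGF-b 500 pg/mL final; 18 h, 37 C; GFP imaging ex488/em500-530; %Activity normalised to -TGF-b and +DMSO controls; CRC fit, curve class.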
HT1080NT lethal = qHTS for induction of synthetic lethality in tumor cells producing 2HG: qHTS for the HT-1080-NT fibrosarcoma cell line. HT-1080-NT fibrosarcoma viability, CellTiter-Glo ATP luminescence, 48 h. Potency, µM (doses to about 46.1 µM), most hits filed as cytotoxic. 1.6% of 360,000 active;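 further: NT is the 2HG producing partner of a matched IDH1 knockdown line; nearly all actives have a fitted effect of over 55% in size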
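Read-out is CellTiter-Glo luminescence after 10 minutes at room temperature, following 48 hours' compound treatment of HT-1080-NT cells (750 cells/well, RPMI, 5% FBS, 37 degrees C).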
Of the large screens only hits and unclear results are named; the others gave an inactive call. The call rests on the fitted dose curve; in most records, active means well fitted curve in the direction sought with a large enough effect; inconclusive means small, poorly fitted or top-dose-only effect, or another doubt; inactive means no such curve, though single readings can be large; an effect the other way counts as inactive or inconclusive.

NC(=O)CCS(=O)(=O)c1ccc(Cl)cc1	none
CCS(=O)(=O)c1ccccc1C(=O)N1CCN(c2nc3ccccc3s2)CC1	DT40 TDP1 CPT inconclusive, TDP1 cell noCPT inconclusive (no result: HT1080 IDH1KD tx, HT1080NT lethal)
Cc1cc2nn(-c3ccc(F)cc3)nc2cc1NC(=O)c1cccc2c(Cl)cccc12	DT40 TDP1 CPT 2.9µM, TDP1 cell noCPT inconclusive (no result: HT1080 IDH1KD tx, HT1080NT lethal)
COc1ccc(S(=O)(=O)N2CCC(N3CCN(c4ccccc4OC)CC3)CC2)cc1	none
CCOC(=O)N1CCN(C(=O)c2ccc(Cn3c(=S)[nH]c4cc(OCC)c(OCC)cc4c3=O)cc2)CC1	DT40 TDP1 CPT 10µM, TDP1 cell noCPT 9.2µM
O=C(O)c1ccc(C(S(=O)(=O)c2ccccc2)S(=O)(=O)c2ccccc2)cc1	none
Cc1cccc(N2CCN(C(=O)c3ccnn3C)CC2)c1C	none
O=C(c1cc(COc2cccc3cnccc23)on1)N1CCC(c2ccccc2Cl)C1 (centres undefined)	DT40 TDP1 CPT 23.1µM, TDP1 cell noCPT 18.4µM, TGFb inhibitor 20µM, HT1080NT lethal inconclusive
O=C(CN1C2=NCCN2c2ccccc21)C12CC3CC(CC(C3)C1)C2	DT40 TDP1 CPT 21µM, TDP1 cell noCPT 16µM, HT1080NT lethal 21µM
CCCC/C=C1\CCc2c([nH]c3ccccc23)C1=O	none
CCCN1C(=O)/C(=C/c2ccncc2)SC1=S	DT40 TDP1 CPT inconclusive, TDP1 cell noCPT inconclusive
CCCCCCCCNS(=O)(=O)CCNC1CC1	DT40 TDP1 CPT inconclusive
CC(C)C[C@H](NC(=O)c1[nH]cnc1C(=O)N[C@H](C)c1ccccc1)C(=O)OCc1ccccc1	DT40 TDP1 CPT inconclusive, TDP1 cell noCPT 16µM
Cc1ccc2oc3c(c(=O)c2c1)C(c1ccccc1F)N(CCCN1CCOCC1)C3=O (centres undefined)	DT40 TDP1 CPT inconclusive, TDP1 cell noCPT 18µM (no result: HT1080 IDH1KD tx, HT1080NT lethal)
O=S(=O)(c1cccc(C(F)(F)F)c1)N1CCC(c2cc(-c3cccc4ccccc34)n[nH]2)CC1	DT40 TDP1 CPT 21µM, TDP1 cell noCPT inconclusive
CCOc1ccc(N2C(=O)C3C(c4ccc(O)cc4)NC(CCSC)(C(=O)OC)C3C2=O)cc1 (centres undefined)	none
Cc1ccc(NC(=O)Cn2c(=O)oc3cc(S(=O)(=O)N4CCCCC4)ccc32)c(C)c1	DT40 TDP1 CPT 6.5µM, TDP1 cell noCPT 8.2µM, TGFb inhibitor inconclusive (no result: HT1080 IDH1KD tx, HT1080NT lethal)
CCC1=Nc2cc(C(=O)NC3CCCC3)ccc2Sc2ccc(Br)cc21	DT40 TDP1 CPT 0.73µM, TDP1 cell noCPT 0.73µM, TGFb inhibitor inconclusive (no result: HT1080 IDH1KD tx, HT1080NT lethal)
COc1ccc(NC(=O)CSc2nnc3ccc(-c4cccnc4)nn23)c(OC)c1	none
CC(=O)N1CCc2cc(CNC(=O)Nc3cc(Cl)ccc3C)ccc21	none (no result: HT1080 IDH1KD tx, HT1080NT lethal)
COc1cc(OC)cc(C(=O)N[C@H](C(=O)OCC(=O)Nc2ccc(F)c(F)c2F)C(C)C)c1	none
COc1ccccc1C1=NOC(COc2ccc3c(C)cc(=O)oc3c2)C1 (centres undefined)	HT1080 IDH1KD tx 0.73µM, DT40 TDP1 CPT 0.82µM, TDP1 cell noCPT 0.82µM, TGFb inhibitor inconclusive, HT1080NT lethal 0.92µM
O=C(CCCN1C(=O)c2cccc3cccc(c23)C1=O)NCc1cccnc1	none
CCC(C)NC(=O)c1ccccc1NC(=O)CN1C(=O)c2cccc3cccc1c23 (centres undefined)	TGFb inhibitor inconclusive (no result: HT1080 IDH1KD tx, HT1080NT lethal)
CC(=O)Nc1ccc(C(=O)N/C(=C\c2ccccc2)C(=O)Nc2cccc(C(=O)O)c2)cc1	none
Cc1ccc2c(c1)nnn2C1CCN(C(=O)C2CCCCC2)CC1	none
Cc1nc(N2CCC(C(N)=O)CC2)c2nnn(Cc3ccccc3)c2n1	none
CCn1cc(C(=O)N2CCCC(C(=O)c3cccc(C(F)(F)F)c3)C2)cn1 (centres undefined)	DT40 TDP1 CPT inconclusive, TDP1 cell noCPT inconclusive
O=C(NCCCc1nc2ccccc2n1Cc1ccccc1Cl)c1ccco1	DT40 TDP1 CPT 29µM, TDP1 cell noCPT 16µM, TGFb inhibitor inconclusive (no result: HT1080 IDH1KD tx, HT1080NT lethal)
COc1ccc(CC2(CO)CCN(Cc3cc4ccccc4o3)CC2)cc1	DT40 TDP1 CPT 16µM, TDP1 cell noCPT 16µM, HT1080NT lethal inconclusive
Cc1ccc(Nc2sc(C(=O)c3ccccc3)c(N)c2C(N)=O)cc1	DT40 TDP1 CPT inconclusive, TDP1 cell noCPT inconclusive (no result: HT1080 IDH1KD tx, HT1080NT lethal)
C=CCOC(=O)C1=C(C)NC(SC)=C(C#N)C1c1cccs1 (centres undefined)	HT1080 IDH1KD tx 18.4µM, DT40 TDP1 CPT inconclusive, TDP1 cell noCPT inconclusive, HT1080NT lethal 9.2µM
O=C(Nc1ccccc1C(=O)Nc1ccccn1)c1ccc([N+](=O)[O-])cc1	none
Cc1ccc(Nc2nc(N/N=C/c3c[nH]c4ccccc34)nc(N3CCOCC3)n2)cc1	HT1080 IDH1KD tx inconclusive, DT40 TDP1 CPT 21µM, TDP1 cell noCPT 8.2µM, TGFb inhibitor inconclusive, HT1080NT lethal inconclusive
COc1ccc(C)c2sc(N(CCCN(C)C)C(=O)CS(=O)(=O)c3ccc(F)cc3)nc12	HT1080NT lethal 18.4µM

Bioassay records deposited in PubChem by National Center for Advancing Translational Sciences (NCATS).
